# Measured values: PMC6792352, “Limited Chemical Structural Diversity Found to Modulate Thyroid Hormone Receptor in the Tox21 Chemical Library” (Environmental Health Perspectives, 2019)
# Counter-ions that a name gives are not always drawn.
# Test system: thyroid hormone receptor (endogenous TRα and TRβ)
# Set-up: species or system GH3-TRE-Luc (rat pituitary); GH3-TRE-Luc luciferase reporter, antagonist mode against 1 nM T3, loss of signal, qHTS
# Settings: read-out: Average AC50 (uM) GH3-TRE-Antag, antagonist mode, 1 nM T3, no GH3 cytotoxicity hit
row,SMILES,AC50
1,CCOC(=O)Cn1cccc1-c1nc(-c2ccc(OC)cc2)c(-c2ccc(OC)cc2)s1 [Pamicogrel],14.5 µM
2,CCCCCC/C=C\CCCCCCCC(=O)O [(Z)-Hexadec-9-enoic acid],44.5 µM
3,C[C@H]1O[C@@H](O[C@H]2[C@@H](O)C[C@H](O[C@H]3[C@@H](O)C[C@H](O[C@H]4CC[C@@]5(C)[C@H](CC[C@@H]6[C@@H]5CC[C@]5(C)[C@@H](C7=CC(=O)OC7)CC[C@]65O)C4)O[C@@H]3C)O[C@@H]2C)C[C@H](O)[C@@H]1O [Digitoxin],40 µM
4,COc1cccc(C(=O)NN(C(=O)c2cc(C)cc(C)c2)C(C)(C)C)c1C [Methoxyfenozide],55.4 µM
5,CCN(CC)CCOCCOC(=O)C1(c2ccccc2)CCCC1 [Carbetapentane],11 µM
6,CN1CCCN=C1COC(=O)C(O)(c1ccccc1)C1CCCCC1 (centres unmarked) [Oxyphencyclimine hydrochloride],43.3 µM
7,Cc1cc(OI)c(C(C)C)cc1-c1cc(C(C)C)c(OI)cc1C [Thymol iodide],37.3 µM
8,O=C(O)C1=NN(c2ccc(S(=O)(=O)O)cc2)C(=O)C1N=Nc1ccc(S(=O)(=O)O)cc1 (centres unmarked) [FD&C Yellow 5],6.01e-06 µM
9,"NC(=S)NC(N)=S [2,4-Dithiobiuret]",45 µM
10,"Clc1cc(Cl)c2c(c1)N=C1CCCCCN1C2 [1,3-dichloro-6,7,8,9,10,12-hexahydroazepino[2,1-b]quinazoline hydrochloride (1:1)]",40.1 µM
11,O=C(N/N=C/c1ccccc1O)c1ccncc1 [Salinazid],20.5 µM
